Many of the other results were omitted from the sample, so hits are more common in it than they were.
MBNL1 CUG block: MBNL1-poly(CUG) RNA binding inhibition. Potency, µM (top dose mostly 57.5 µM), most hits filed as inhibitors. Q9NR56. TR-FRET MBNL1-His/biotin-(CUG)12 binding, 665/545 ratio. actives 0.036% (n = 280,000); active means well fitted inhibition curve with a large enough effect in the signal ratio, with a control signal flat, not every such curve was filed as active; inconclusive means small, poorly fitted or top-dose-only effect, or effect the other way, or a change in a side signal; inactive means no such curve, though single readings can be large or run the other way; the % refers to the signal ratio
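Inhibition of protein-RNA binding appears as loss of TR-FRET between terbium anti-His antibody on MBNL1-His and streptavidin-XL665 on biotin-(CUG)12. Activity is normalized to buffer-only and uninhibited-complex controls.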
ClpP mod: qHTS Assay for Activators of ClpP. ATP-dependent Clp protease proteolytic subunit (Bacillus subtilis (strain 168)), P80244. purified B. subtilis ClpP, FRET peptide cleavage, 20 min. Potency, µM (highest dose often 57.5 µM). actives 1.9% (n = 340,000). AID 651965, 2013; active means well fitted falling curve with a large enough effect; inconclusive means small, poorly fitted or top-dose-only effect; inactive means no such curve, though single readings can be large or run the other way; further: the source files actives as falling curves though it sought activators and does not explain the sign; nearly all actives have a fitted effect of over 65% in size
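Buffer: 100 mM Tris/HCl pH8, 100 mM KCl, 0.05% low protease BSA, 2.5% glycerol, 0.01% Tween-20. ClpP 10 microg/mL final; 20 min RT; delta FRET normalized to ADEP and DMSO controls.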
CBFb RUNX1 block: inhibitors of human CBF-beta and RUNX1 interaction. AlphaScreen CBFb-His/RUNX1-biotin binding, biochemical. Potency, µM (highest dose often 59.8 µM), actives largely listed as inhibitors. 230,000 tested, under 10 active. AID 1477; active means well fitted curve in the direction sought with a large enough effect; inconclusive means small, poorly fitted or top-dose-only effect, or effect the other way, or another doubt; inactive means no such curve, though single readings can be large or run the other way
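AlphaScreen binding: CBFb-His and RUNX1-biotin (30 nM each) preincubated 20 min, compound added for 15 min, then nickel and streptavidin beads for 90 min, all at room temperature. Disruption of the interaction by any mechanism counts as activity.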
Rango dissoc inh: inhibitors of RanGTP-induced Rango-importin beta complex dissociation; Potency, µM (doses to about 46.1 µM); O95149+P62826; Biochemical FRET Rango-importin beta, RanGTP-induced dissociation; actives 0.071% (n = 340,000); further: nearly all actives have a fitted effect of over 45% in size
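Compounds sat 5 min at room temperature with 0.1 uM Rango biosensor plus 0.25 uM importin beta, then FRET pre-read. RanGTP-RCC1 (0.6 uM Ran, 2mM GTP, 0.2 uM RCC1) added for 45 min, and the CFP/YFP post-read measured blocked complex dissociation.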
Rango complex inh: prevents formation of the Rango-importin beta complex | Q14974 | Rango CFP/YFP FRET sensor + importin beta, 45 min | Potency, µM (doses to about 92.2 µM) | actives 0.031% (n = 340,000) | AID 540263; further: nearly all actives have a fitted effect of over 15% in size
Target sequence (Q14974 whole entry, looked up): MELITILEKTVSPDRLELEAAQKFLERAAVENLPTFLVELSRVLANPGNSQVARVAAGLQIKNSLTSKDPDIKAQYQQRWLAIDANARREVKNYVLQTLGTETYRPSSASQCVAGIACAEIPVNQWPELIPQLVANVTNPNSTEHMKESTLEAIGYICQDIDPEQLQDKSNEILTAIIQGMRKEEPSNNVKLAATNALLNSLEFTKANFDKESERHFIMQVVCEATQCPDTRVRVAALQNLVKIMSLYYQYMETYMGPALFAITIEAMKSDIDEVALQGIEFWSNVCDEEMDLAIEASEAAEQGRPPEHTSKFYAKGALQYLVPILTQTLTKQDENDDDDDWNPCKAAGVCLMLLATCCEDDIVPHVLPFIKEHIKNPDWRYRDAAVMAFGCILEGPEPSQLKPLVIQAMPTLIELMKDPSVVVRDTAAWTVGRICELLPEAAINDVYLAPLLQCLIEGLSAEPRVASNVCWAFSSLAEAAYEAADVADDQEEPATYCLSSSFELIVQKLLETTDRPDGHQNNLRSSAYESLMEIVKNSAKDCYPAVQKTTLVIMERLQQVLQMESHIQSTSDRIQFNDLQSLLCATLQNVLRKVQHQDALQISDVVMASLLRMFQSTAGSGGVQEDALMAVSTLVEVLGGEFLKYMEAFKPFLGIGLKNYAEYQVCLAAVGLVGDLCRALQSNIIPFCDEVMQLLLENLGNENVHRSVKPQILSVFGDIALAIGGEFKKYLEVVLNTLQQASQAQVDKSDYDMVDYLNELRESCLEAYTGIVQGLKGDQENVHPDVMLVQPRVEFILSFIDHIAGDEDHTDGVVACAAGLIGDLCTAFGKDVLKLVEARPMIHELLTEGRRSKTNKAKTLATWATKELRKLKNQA
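FRET biosensor (snurportin 1 IBB flanked by EYFP and cerulean), 50 nM, with compound 5 min, then 0.125 microM importin beta in PBS, 1 mM DTT, 0.02% Tween-20, 0.1% BSA. CFP/YFP ratio read after 45 min at room temperature; pre-read flags interference.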
Numbers stand for hits; n = inactive; u = inconclusive; x = no result shown; ! = not active in a repeat. Unless noted, the call rests on the fitted dose curve.

SMILES	MBNL1 CUG block	ClpP mod	CBFb RUNX1 block	Rango dissoc inh	Rango complex inh
CCCCC1OC23CCCCC2C(C#N)(C(=N)O3)C1(C#N)C#N (stereo unspecified)	n	u	n	u	u
O=c1c2c(nc3cc(-c4ccc(F)cc4)[nH]n13)CCC2	u	6.3µM	n	n	n
O=C(NCC(c1cccnc1)N1CCc2ccccc2C1)c1ccc(F)c(F)c1 (stereo unspecified)	x	n	x	x	x
c1ccc(-c2nc(-c3cccs3)[nH]c2-c2ccccc2)cc1	n	31.6µM	n	n	n
CCOC(=O)c1c(-c2ccccc2)oc2ccc(OCC(O)CNCCN(C)C)cc12 (stereo unspecified)	n	35µM	x	n	n
O=C(NCCc1ccccc1)c1ccc(-c2ccc(F)c(F)c2)c2ccoc12	x	35.5µM	x	x	x
Nc1c(Br)cc(C=O)cc1Br	x	n	x	x	x
COC(=O)c1oc2ccccc2c1N	n	25µM	n	n	n
Cc1ccc(CN2COc3ccc4c(C)cc(=O)oc4c3C2)cc1	x	n	x	x	x
Cc1ccc2oc(-c3ccco3)nc2c1	n	11.2µM!	n	n	u
c1ccc(-c2noc(-c3cccc4ccccc34)n2)nc1	u	40µM	n	n	n
COc1ccccc1Cn1cc(C(=O)c2ccc(C)cc2)c(=O)c2cc(C)ccc21	x	n	x	x	x
COc1ccc2c(C)cc(SCC(=O)Nc3c(C)n(C)n(-c4ccccc4)c3=O)nc2c1	n	25µM	n	n	n
CCc1ccc(OCC(=O)Nc2cc3oc4ccccc4c3cc2OC)c(Br)c1	x	n	x	x	x
CCc1cccc(NC(=O)Cn2c(-c3ccc(F)cc3)cc(C(C)=O)c2C)c1	x	n	x	x	x
COc1cc2c(cc1NC(=S)Nc1cccc3ccccc13)oc1ccccc12	n	10µM	u	n	n
O=C(CCN1C(=O)c2cccc3cccc(c23)C1=O)NCC1CCCO1 (stereo unspecified)	u	x	n	n	n
CCOC(=O)c1cc(-c2ccc(OC)cc2F)nc2c1c(C)nn2CCC#N	n	25.1µM	n	n	n
O=C(NC1CCCCC1)N(CCN1CCCC1)Cc1cc2cc3c(cc2[nH]c1=O)OCCO3	n	35µM	n	n	n
COc1ccc(CCSc2n[nH]c(C(C)C)n2)cc1	x	n	x	x	x
Cc1cccc(N2C(=O)C(CC(=O)Nc3ccc(F)cc3)N(C3CCCC3)C2=O)c1 (stereo unspecified)	x	n	x	x	x
O=C(CN1CCCCC1)Nc1ccc(NC(=O)c2ccc(Cl)cc2)cc1Cl	n	14µM	n	n	n
Cc1ccc(C)c(S(=O)(=O)c2cn(Cc3ccccc3)c3cc(N4CCCC4)c(F)cc3c2=O)c1	x	n	x	x	x
COc1ccc(OC)c(NC(=O)Cn2c(=O)n(Cc3nc(C)no3)c(=O)c3ccccc32)c1	x	n	x	x	x
C/C(CC(=O)Nc1ccc(N(C)C)cc1)=N\NC(=O)c1ccc([N+](=O)[O-])cc1Cl	u	25.1µM	n	n	n
SMILES	MBNL1 CUG block	ClpP mod	CBFb RUNX1 block	Rango dissoc inh	Rango complex inh
Cc1nn(CCC#N)c2nc(-c3ccccc3)cc(C(F)(F)F)c12	n	31.6µM	n	n	n
Cc1ccc(CNC(=O)c2cn(C)c(=O)c3c2c2ccccc2n3C)o1	n	14µM	n	n	n
CCOc1ccccc1C(=O)OCC(=O)Nc1ncc(C(F)(F)F)cc1Cl	n	n	n	n	n
CCOc1ccc(-c2nc(C#N)c(NC3CC3)o2)cc1	n	7.1µM	n	n	n
COc1ccc(C(=O)CC(=O)c2ccc(OC)cc2)cc1	n	n	x	n	n
COc1cc2c(cc1NCc1ccc3c(c1)OCO3)oc1ccccc12	u	25.1µM	u	n	n
O=C1Nc2ccccc2S/C1=C/c1cccs1	n	x	n	u	u
Cc1cc2n(n1)C(c1ccco1)Nc1ccccc1-2 (stereo unspecified)	n	u	n	n	n
CCOC(=O)c1c(C)[nH]c(C)c1S(=O)(=O)N1CCCC(C(=O)Nc2ccccc2OCC)C1 (stereo unspecified)	x	n	x	x	x
Nc1c(C(=O)NC2CC2)c2nc3ccccc3nc2n1-c1ccc2c(c1)OCO2	n	32µM	n	n	u
CCOC(=O)c1ccc2[nH]c(C)c(C)c2c1	x	n	x	n	u
O=C(NCCc1ccccc1)c1nn(-c2ccccc2Cl)nc1CO	x	n	x	x	x
COc1ccccc1CNC(=O)c1nn(-c2ccc(C)cc2)c(=O)c2c1c1ccccc1n2C	n	14µM	n	n	n
CN(C)S(=O)(=O)c1ccc(N2CCCC2)c(C(=O)Nc2nc3c(ccc4ccccc43)s2)c1	n	28µM	n	n	u
CCOc1cccc(C2Nc3ccccc3-c3cc(C)nn32)c1O (stereo unspecified)	x	n	x	x	x
CC(C)(C)Sc1ccc2nc3c(n2c1)CCCC3	n	16µM	n	n	n
CC(=O)Nc1nonc1-c1nnc(SCC(=O)Nc2cccc(C)c2C)n1-c1ccccc1	x	n	x	x	x
O=C(CN(c1ccc(Cl)c(C(F)(F)F)c1)S(=O)(=O)c1ccccc1)N/N=C/c1cccc2c1OCCO2	n	22.4µM	n	n	n
COc1ccc(CNc2oc(-c3ccccc3)nc2C#N)cc1	n	n	n	n	n
N#Cc1nc(-c2ccc(Cl)cc2)oc1NCCc1ccccn1	n	31.6µM	n	n	u
CC(=O)NCN1CCN(CNC(C)=O)CC1	n	25µM	n	n	n
CCOc1ccccc1CNC(=O)C1=C(C)C(=O)OC12CCN(C(C)=O)CC2	x	n	x	x	x
O=C1C2CCCCC2C(=O)N1c1ccc(S(=O)(=O)Nc2ncccn2)cc1 (stereo unspecified)	n	15.8µM	x	n	n
CCOc1ccc2c(c1)C(C)=CC(C)(C)N2C(=O)Nc1ccccc1	n	28µM	n	n	u
c1ccc(CNc2ccc3ccccc3n2)nc1	n	28µM	n	n	n
Cc1cc(/C=C(\C#N)C(=O)NCc2ccccc2)cc(C)c1O	n	x	x	6.5µM	u
COc1cc(NS(=O)(=O)c2cc3c(cc2C)N(C)CCO3)cc(OC)c1OC	x	n	x	x	x
CCn1c(=O)n(CC)c2cc(N3CCCCC3)c(NC(=O)Nc3cc(Cl)ccc3OC)cc21	x	28µM	x	x	x
